rCAG RNA binder – binders of r(CAG) RNA repeats, primary screen, biochemical, fluorescence; r(CAG) RNA repeat, TO-PRO-1 dye displacement fluorescence; inhibition, % at 3 µM; hit rate 1.3% among 370,000; AID 651821, 2012;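 active = inhibition above the plate cutoff, the mean of all test compounds on that plate plus 3 SD, cut at about 35% in these data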;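 also: 0% = DMSO alone and 100% = 100 µM mitoxantrone as full dye displacement; higher means more dye released from RNA so lower well fluorescence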
ABCB6 inh MLPCN – ABCB6 transporter inhibitors, primary screen, K562-ABCB6 cells, flow cytometry, MLPCN library; fluorescence ratio to DMSO, % at 10 µM; K562-ABCB6 porphyrin accumulation, 1 h; hits give low values; ATP-binding cassette sub-family B member 6 (Homo sapiens), Q9NP58; hit rate 0.19% among 360,000;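 active = fluorescence ratio to DMSO below 75%, the collection mean minus 3 SD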;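 also: signal is porphyrin accumulated inside mitochondria; 100% equals median channel fluorescence of DMSO control wells; lower ratio means ABCB6 inhibition with less porphyrin fluorescence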
Target sequence (Q9NP58 whole entry, looked up): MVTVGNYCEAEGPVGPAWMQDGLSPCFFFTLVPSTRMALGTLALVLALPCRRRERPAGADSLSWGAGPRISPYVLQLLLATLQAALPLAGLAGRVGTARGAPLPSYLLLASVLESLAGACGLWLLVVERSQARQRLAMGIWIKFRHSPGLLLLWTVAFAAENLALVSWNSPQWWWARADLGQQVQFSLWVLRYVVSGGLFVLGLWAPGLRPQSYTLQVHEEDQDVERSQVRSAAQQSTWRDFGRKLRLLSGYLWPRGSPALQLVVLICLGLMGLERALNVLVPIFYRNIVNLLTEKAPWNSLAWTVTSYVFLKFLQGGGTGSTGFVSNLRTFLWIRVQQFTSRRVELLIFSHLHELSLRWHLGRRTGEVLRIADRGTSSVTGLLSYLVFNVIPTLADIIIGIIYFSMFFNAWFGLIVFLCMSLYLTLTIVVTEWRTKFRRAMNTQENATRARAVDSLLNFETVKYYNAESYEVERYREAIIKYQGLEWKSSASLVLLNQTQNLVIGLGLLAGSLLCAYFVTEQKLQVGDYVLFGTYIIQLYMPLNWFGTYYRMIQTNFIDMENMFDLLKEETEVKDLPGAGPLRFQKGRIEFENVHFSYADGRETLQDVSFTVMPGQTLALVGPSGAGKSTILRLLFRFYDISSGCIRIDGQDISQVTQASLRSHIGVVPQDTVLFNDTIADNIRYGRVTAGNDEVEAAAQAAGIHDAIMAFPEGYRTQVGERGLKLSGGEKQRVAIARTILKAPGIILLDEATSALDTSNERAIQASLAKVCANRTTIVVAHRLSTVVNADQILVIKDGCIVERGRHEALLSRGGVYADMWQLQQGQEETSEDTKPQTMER
Granule exo inh – LAMP-1 surface exposure blockers, TALL-104 cells – cell-based, flow cytometry, MLPCN library, primary screen. TALL-104 LAMP-1 surface exposure; cells stimulated with thapsigargin and PMA. inhibition, % at 10 µM. hit rate 0.66% among 360,000;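 active = inhibition above about 55%, limit read from the data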
PG9 Ab binder – binders of HIV-1 gp120 antibody PG9, primary screen, biochemical, TR-FRET. HIV-1 gp120 / PG9 antibody interaction. TR-FRET gp120-PG9 antibody binding. inhibition, % at 6.7 µM. hit rate 0.43% among 360,000. AID 624416, 2012; in the data active = inhibition above about 8.5%
ABCB6 blocker 1 – ABCB6 transporter inhibitors, confirmation, K562-ABCB6 cells, flow cytometry, cherry pick 1; ratio response (% of DMSO), % at 10 µM; K562-ABCB6 porphyrin accumulation, 1 h; hits give low values; 700 tested, under 10 active; shares compounds with ABCB6 inh MLPCN;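 active = repeat-averaged ratio response below 75% of DMSO, the collection mean minus 3 SD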;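 also: median porphyrin fluorescence at 575 nm with 488 nm excitation from mitochondria; lower ratio means less porphyrin signal so ABCB6 inhibition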
PG9 bind confirm – binders of anti-gp120 antibody PG9, confirmation, biochemical, TR-FRET; shares compounds with PG9 Ab binder; TR-FRET PG9 antibody binding; inhibition, % at 6.7 µM; hit rate 90% among 1,500; AID 651571, 2012; in the data active = inhibition above about 9%
PGV04 Ab binding – binders of control antibody PGV04, counter-screen for PG9 antibody binder project, biochemical, TR-FRET, distinct HIV envelope site | hit rate 95% among 1,500 | inhibition, % at 6.7 µM | shares compounds with PG9 Ab binder | TR-FRET PGV04 antibody-gp120 binding; in the data active = inhibition above about 9.5%
Exocytosis CP01 – inhibitors of lytic granule exocytosis, confirmation, TALL-104 cells, flow cytometry, Cherry Pick01. shares compounds with Granule exo inh. LAMP-1 externalization; stimulated with PMA plus thapsigargin. inhibition, % at 10 µM. hit rate 11% among 1,500. AID 651954, 2012; in the data active = inhibition above about 60%;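 also: 0% = stimulated vehicle wells and 100% = unstimulated wells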
rCAG binder conf – small molecules binding CAG repeat RNA – biochemical, fluorescence, confirmation; r(CAG) RNA repeat, TO-PRO-1 dye displacement fluorescence; shares compounds with rCAG RNA binder; inhibition, % at 3 µM; hit rate 70% among 4,300;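 active = inhibition above a per-plate cutoff, the mean inhibition of sample wells plus 3 SD, cut at about 35% in these data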;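 also: loss of TO-PRO-1 fluorescence as compound displaces dye from 1x1 AA loop RNA; 0% = DMSO only wells and 100% = 100 µM mitoxantrone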
DNA CAG counter – displacement of TO-PRO-1 from CAG DNA duplex, counter-screen for rCAG RNA repeat binder project, biochemical, fluorescence, TO-PRO-1 dye, d(CAG) DNA oligo; shares compounds with rCAG RNA binder; d(CAG) DNA oligo TO-PRO-1 dye displacement; inhibition, % at 3 µM; hit rate 94% among 4,300; AID 652068, 2013;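 active = inhibition above its plate's cutoff, the mean test-well inhibition plus 3 SD, cut at about 4.8% in these data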;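 also: 0% = DNA dye mix with DMSO and 100% = 100 µM mitoxantrone; hits displace the dye from DNA and so lower well fluorescence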
The depositor's hits bear a star; / = no result given. Most compounds without a hit are left out; they make up all but 2.5% or so of the library.

SMILES | rCAG RNA binder | ABCB6 inh MLPCN | Granule exo inh | PG9 Ab binder | PG9 bind confirm | PGV04 Ab binding | others
CCNc1nc(-c2sc(NC(=O)C(C)(C)C)nc2C)c(-n2cc(-c3ccccc3)nn2)s1 | 7.3 | 107.0 | 78.9* | 2.1 | / | / | Exocytosis CP01=57.6
Cc1ccc(F)c(S(=O)(=O)NC(=O)C2(C)CCN2C(=O)C2(c3ccc(Cl)cc3)CC2)c1 (configuration not stated) | 36.4* | 975.0 | -2.2 | -2.1 | / | / | ABCB6 blocker 1=99.0;rCAG binder conf=34.7*;DNA CAG counter=7.6*
NC(=O)c1sc2nc3c(c(-c4ccco4)c2c1N)CCCC3 | 6.0 | 102.0 | 10.3 | -0.1 | / | /
O=[N+]([O-])c1cc(S(=O)(=O)Nc2ccccc2)ccc1Nc1ccccc1 | 12.0 | 95.0 | -3.7 | -1.7 | / | /
CCOc1cccc2cc(C(=O)Nc3cc(C)on3)c(=O)oc12 | 2.3 | 81.0 | -2.3 | 15.1* | 33.0* | 36.7*
CC1(C(=O)NS(=O)(=O)c2ccc(Cl)cc2)CCN1C(=O)C1(c2ccc(Cl)cc2)CCC1 (configuration not stated) | 55.3* | 97.0 | 3.3 | -0.2 | / | / | ABCB6 blocker 1=99.0;rCAG binder conf=55.6*;DNA CAG counter=18.1*
O=C(CCc1nc2sc3c(c2c(=O)[nH]1)CCCC3)Nc1cccc(Cl)c1 | 11.7 | 98.0 | -0.9 | 36.0* | 27.5* | 37.6*
c1ccc(-c2ccccc2OCCCN2CCOCC2)cc1 | -6.4 | 103.0 | 21.4 | -1.0 | / | /
COc1cccc(OC)c1OCCCN1CCC(Cc2ccccc2)CC1 | -7.1 | 96.0 | 67.7* | -0.2 | / | / | Exocytosis CP01=-11.9
COc1cccc(C2C(C(=O)c3cc4cccc(OC)c4o3)=C(O)C(=O)N2c2cc(C)on2)c1OC (configuration not stated) | 57.2* | 119.0 | -2.6 | 14.2* | 21.6* | 35.5* | rCAG binder conf=65.3*;DNA CAG counter=25.3*
O=C(Cc1ccc(F)cc1)Nc1nnc(-c2ccc(F)cc2)o1 | 2.8 | 95.0 | -1.2 | -1.8 | / | /
COc1cc(/C=C2\SC(=O)N(c3ccc(Cl)cc3)C2=O)cc([N+](=O)[O-])c1O | 33.7 | 101.0 | 1.6 | -2.5 | / | /
CN(C)c1ccc(C(=O)Nc2ccc(S(=O)(=O)Nc3nccs3)cc2)cc1 | 34.8* | 101.0 | -1.7 | 25.8* | 37.9* | 47.4*
CCOC(=O)CN1C(=O)/C(=C/c2ccccc2Br)Oc2ccccc21 | 0.1 | 98.0 | -31.8 | 2.5 | / | /
O=C(c1ccc(N2C(=O)CCC2=O)cc1)N1CCCSC1=Nc1ccccc1 | 1.1 | 106.0 | -3.7 | 1.4 | / | /
CC(C)(C)c1ccc(CC(=O)N2CCC2(C)C(=O)NS(=O)(=O)c2ccccc2Cl)cc1 (configuration not stated) | 40.6* | 99.0 | 1.8 | -1.3 | / | / | ABCB6 blocker 1=98.0;rCAG binder conf=34.2;DNA CAG counter=8.3*
CCOC(=O)C1=C(CCc2ccccc2)NC(=O)NC1c1cccc([N+](=O)[O-])c1 (configuration not stated) | 1.9 | 95.0 | 94.2* | 0.4 | / | / | Exocytosis CP01=-13.9
CCOC(=O)C1(C)CCCCCN1C(=O)c1ccco1 (configuration not stated) | 0.1 | 106.0 | 0.3 | -0.1 | / | /
COc1ccc(/C=C/c2c(-c3ccc(OC)cc3)sc3ccc(N4CCOCC4)cc23)cc1 | / | 95.0 | -1.4 | / | / | /
O=C(Nc1ccc2c(c1)C(=O)N(c1ccccc1)C2=O)c1cccs1 | 1.7 | 93.0 | -10.6 | 21.7* | 28.6* | 40.4*
COc1ccc(N2CSC3=C(C#N)C(c4cccc(OC)c4OC)CC(=O)N3C2)cc1 (configuration not stated) | 27.7 | 91.0 | -2.3 | 0.5 | / | /
CC(C)c1nc2cc(C(=O)N3CCNC(=O)C3c3cccc(F)c3)ccc2o1 (configuration not stated) | -3.3 | 100.0 | 13.2 | -0.1 | / | /
Cc1cc(/C=C2/NC(=O)N(Cc3ccccc3F)C2=O)c(C)n1C | 12.1 | 101.0 | 0.7 | -4.9 | / | /
CCOC(=O)c1ccccc1NC(=O)c1cc(S(=O)(=O)N2CCOCC2)ccc1F | 0.1 | 99.0 | 0.5 | -0.4 | / | /
CC1(C(=O)NS(=O)(=O)c2ccc3c(c2)CCO3)CCN1C(=O)C1(c2ccc(Cl)cc2)CCC1 (configuration not stated) | 35.7* | 87.0 | 4.8 | -2.1 | / | / | ABCB6 blocker 1=96.0;rCAG binder conf=32.0;DNA CAG counter=3.8
SMILES | rCAG RNA binder | ABCB6 inh MLPCN | Granule exo inh | PG9 Ab binder | PG9 bind confirm | PGV04 Ab binding | others
Nc1ccc(-c2nc3ccc(-c4nc5ccccc5o4)cc3[nH]2)cc1 | 14.5 | 87.0 | 16.4 | 10.3* | 10.3* | 20.5*
CC1(c2nnnn2-c2ccc3c(c2)OCCO3)CCC(=O)N1CC1CCCCC1 (configuration not stated) | 1.8 | 95.0 | 0.4 | 0.3 | / | /
Cc1nc2c(C(=O)NCCC(C)C)c[nH]n2c(=O)c1Cc1ccccc1F | 68.8* | 102.0 | -1.5 | -1.1 | / | / | ABCB6 blocker 1=100.0;rCAG binder conf=76.2*;DNA CAG counter=41.9*
COc1cccc(C2C(C(=O)c3cc4ccccc4o3)=C(O)C(=O)N2c2cc(C)on2)c1OC (configuration not stated) | 50.7* | 121.0 | -4.6 | 19.2* | 27.5* | 42.7* | rCAG binder conf=44.5*;DNA CAG counter=11.6*
O=C(Nc1ccc(F)cc1)c1nc(S(=O)(=O)Cc2ccccc2)ncc1Cl | -2.1 | 46.0* | 78.5* | 0.8 | / | / | ABCB6 blocker 1=93.0;Exocytosis CP01=65.5*
COc1ccc2c(-c3ccccc3)cc(SCC(=O)NC(N)=O)nc2c1 | 0.8 | 92.0 | 5.6 | 17.1* | 28.1* | 64.9*
COc1ccc2oc(C(=O)Nc3nc(C)cs3)c(C)c2c1 | 8.9 | 97.0 | 1.4 | 8.8* | 13.2* | 17.1*
Cc1cc(NS(=O)(=O)c2ccc(NC(=O)/C=C/c3ccco3)cc2)nc(C)n1 | 12.9 | 87.0 | -1.0 | -1.8 | / | /
Cc1nc2ccc(S(=O)(=O)Nc3cccc(-c4nc5cccnc5s4)c3)cc2s1 | 23.2 | 100.0 | 5.0 | 2.2 | / | /
Oc1cc(Br)ccc1C=Nc1ccc(N2CCCCC2)cc1 | 3.8 | 100.0 | 64.8* | -3.9 | / | / | Exocytosis CP01=-3.4
Cc1cc(C(=O)NCCC(C)C)c2ccccc2n1 | -0.9 | 94.0 | 4.1 | -2.0 | / | /
